Assay [1] can be described thus: qHTS assay for small molecule agonists of the p53 signaling pathway (AID 651631; calls by dose curve; also: nearly all actives have a fitted effect of over 15% in size; also: potency is read from the fitted curve at half-maximal effect). The procedure, abridged:
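HCT-116 cells carrying a stable p53 response element–beta-lactamase reporter were plated, rested 5 h at 37 °C, then exposed to compound in DMSO for 16 h at 37 °C; reporter activity was read as FRET substrate fluorescence after 2 h at room temperature.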
Background: qHTS replaces the single test concentration by a dilution series.

Assay [2] is described as follows: qHTS assay for small molecules that induce genotoxicity in human embryonic kidney cells expressing luciferase-tagged ATAD5 (AID 651632). Also: nearly all actives have a fitted effect of over 15% in size. Also: potency is read from the fitted curve at half-maximal effect. The procedure, abridged:
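Genotoxicity read-out via ATAD5-luciferase: HEK293T cells, 16 hr compound incubation at 37C, Amplite detection.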

Assay [3] is described as follows: qHTS assay for small molecule agonists of the p53 signaling pathway - cell viability (AID 651633; calls by dose curve; also: nearly all actives have a fitted effect of over 30% in size; also: potency is read from the fitted curve at half-maximal effect). The procedure, abridged:
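p53RE-bla cells were treated with compound for 16 hours at 37 C. Cytotoxicity was then measured as CellTiter-Glo luminescence after 30 min at room temperature.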

The nature of assay [4]: qHTS assay for small molecules that induce genotoxicity in human embryonic kidney cells expressing luciferase-tagged ATAD5 - cell viability (AID 651634; calls by dose curve; also: nearly all actives have a fitted effect of over 25% in size; also: potency is read from the fitted curve at half-maximal effect). The procedure, abridged:
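Live-cell protease activity (CellTiter-Fluor, fluorescence) indicates viability. HEK293T cells with luciferase-tagged ATAD5; 15.5 hr compound treatment at 37C.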

A short description of assay [5]: qHTS assay for small molecule disruptors of the mitochondrial membrane potential - cell viability (AID 720634; calls by dose curve; also: nearly all actives have a fitted effect of over 20% in size; also: potency is read from the fitted curve at half-maximal effect). The procedure, abridged: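 Human hepatoma HepG2 cells were treated for 1 hr with test chemicals, then given m-MPI dye and CellTiter-Glo. Cell viability reflects luminescence proportional to cellular ATP.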
A short description of assay [6]: qHTS assay to test for compound auto fluorescence at 590 nm (red) in HepG2 cells (AID 720674). Also: potency is read from the fitted curve at half-maximal effect. The procedure, abridged: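 Seeding: 2,000 HepG2 cells/well, MEM/10% FBS, overnight 37 C. Dosing: compound vs DMSO. Incubation: 1 hr, 37 C, 5% CO2. Read: fluorescence 540 ex/590 em, Rose Bengal sodium as red reference.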
A short description of assay [7]: qHTS assay to test for compound auto fluorescence at 535 nm (green) in HepG2 cells (AID 720675).
Assay [8] is described as follows: qHTS assay to test for compound auto fluorescence at 460 nm (blue) in HEK293 cells (AID 720678). The procedure, abridged:
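Intrinsic compound fluorescence is recorded in live HEK293 cultures after overnight incubation at 37C, 5% CO2, using excitation 405 nm and emission 460 nm. Values are referenced to triamterene.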

Assay [9] can be described thus: qHTS assay to test for compound auto fluorescence at 590 nm (red) in HEK293 cells (AID 720679). Also: potency is read from the fitted curve at half-maximal effect. The procedure, abridged: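 Red autofluorescence, HEK293 cells: 2,000 cells/well; attach 4-5 hr 37C; add 23 nL cpd or DMSO; incubate o/n 37C 5% CO2; read Ex540/Em590; Rose Bengal sodium reference.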
The nature of assay [10]: qHTS assay to test for compound auto fluorescence at 535 nm (green) in HEK293 cells (AID 720680).
Assay [11] in a line: qHTS assay to test for compound auto fluorescence at 460 nm (blue) in HEK293 cell free culture (AID 720681). The procedure, abridged: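 Compounds were added to cell-free DMEM with 10% FBS and fluorescence read directly. The blue channel used 405 nm excitation and 460 nm emission, with triamterene as the reference fluorophore.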
Assay [12] is described as follows: qHTS assay to test for compound auto fluorescence at 590 nm (red) in HEK293 cell free culture (AID 720683). Also: potency is read from the fitted curve at half-maximal effect. The procedure, abridged:
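Cell-free wells of DMEM with 10% FBS received compound, and intrinsic fluorescence was read at excitation/emission 540/590 nm. Values expressed as equivalence to Rose Bengal sodium.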

Assay [13] in a line: qHTS assay to test for compound auto fluorescence at 460 nm (blue) in HepG2 cell free culture (AID 720685). The procedure, abridged:
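Compound (23 nL) or DMSO pinned into cell-free MEM with 10% FBS; blue fluorescence read at 405/460 nm excitation/emission, expressed as auto-fluorescence equivalency to triamterene.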

Assay [14] can be described thus: qHTS assay to test for compound auto fluorescence at 460 nm (blue) in HepG2 cells (AID 720687). The procedure, abridged: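 HepG2 cells in MEM with 10% FBS, attached overnight at 37 C, were exposed to compound or DMSO for 1 hr at 37 C, 5% CO2. Blue fluorescence was read at 405/460 nm, with triamterene as reference fluorophore.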
A short description of assay [15]: qHTS assay for small molecule disruptors of the mitochondrial membrane potential (AID 720635). Also: potency is read from the fitted curve at half-maximal effect. The procedure, abridged:
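HepG2 cells exposed to compound 1 hr at 37C, then Mito-MPS dye 30 min. Ratio read of aggregate (540/590 nm) versus monomer (490/535 nm) fluorescence.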

A short description of assay [16]: qHTS assay to test for compound auto fluorescence at 590 nm (red) in HepG2 cell free culture (AID 720684). The procedure, abridged: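 Compounds are added to culture medium (MEM, 10% FBS) lacking cells, then fluorescence is read at excitation 540 nm, emission 590 nm, with Rose Bengal sodium as the equivalency standard.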
Assay [17] is described as follows: qHTS assay to test for compound auto fluorescence at 535 nm (green) in HepG2 cell free culture (AID 720686).
The nature of assay [18]: qHTS assay to test for compound auto fluorescence at 535 nm (green) in HEK293 cell free culture (AID 720682). The procedure, abridged:
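Read-out: 485/535 nm fluorescence intensity, calibrated against fluorescein. Medium only (DMEM + 10% FBS, no cells); test compound or DMSO vehicle added by pintool before plate reading.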

In assay [19] the target is Glucocorticoid receptor (Homo sapiens) (UniProt P04150). The assay is described as follows: qHTS assay to identify small molecule agonists of the glucocorticoid receptor (GR) signaling pathway (AID 720691; active = well fitted activation curve with a large enough effect in the signal ratio in the repeat runs, not every such curve was filed as active; the % refers to the signal ratio). Conditions: GR-bla HeLa, beta-lactamase reporter ratio, 18 h; activation: at 62.4 µM (top of the series). The procedure, abridged: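 Beta-lactamase reporter activity, read as fluorescence intensity, was measured in GR-bla HeLa cells exposed to compounds for 18 h at 37 C and then loaded with LiveBLAzer B/G FRET substrate for 2 h at room temperature.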
Sequence of Glucocorticoid receptor (Homo sapiens) (P04150 whole entry, looked up): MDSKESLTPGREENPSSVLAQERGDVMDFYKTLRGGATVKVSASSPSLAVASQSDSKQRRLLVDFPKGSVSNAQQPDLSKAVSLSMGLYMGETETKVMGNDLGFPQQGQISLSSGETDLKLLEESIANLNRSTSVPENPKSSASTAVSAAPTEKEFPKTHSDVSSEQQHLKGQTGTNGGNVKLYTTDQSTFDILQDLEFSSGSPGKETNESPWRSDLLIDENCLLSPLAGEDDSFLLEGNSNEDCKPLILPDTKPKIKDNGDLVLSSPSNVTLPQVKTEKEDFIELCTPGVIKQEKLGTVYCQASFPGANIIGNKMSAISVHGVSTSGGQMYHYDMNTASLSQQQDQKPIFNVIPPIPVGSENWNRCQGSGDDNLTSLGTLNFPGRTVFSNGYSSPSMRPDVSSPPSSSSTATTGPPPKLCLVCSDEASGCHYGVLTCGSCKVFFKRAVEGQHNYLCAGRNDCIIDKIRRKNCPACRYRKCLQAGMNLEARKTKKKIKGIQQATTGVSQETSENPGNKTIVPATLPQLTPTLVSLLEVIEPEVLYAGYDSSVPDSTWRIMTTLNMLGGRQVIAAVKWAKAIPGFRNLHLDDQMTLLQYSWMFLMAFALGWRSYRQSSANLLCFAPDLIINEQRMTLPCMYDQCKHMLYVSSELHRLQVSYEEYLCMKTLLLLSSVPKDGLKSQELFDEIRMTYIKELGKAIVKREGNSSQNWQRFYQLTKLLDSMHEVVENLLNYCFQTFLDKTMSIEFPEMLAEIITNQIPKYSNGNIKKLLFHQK

The target is the same in assay [20]. The assay can be described thus: qHTS assay to identify small molecule antagonists of the glucocorticoid receptor (GR) signaling pathway (AID 720692; active = well fitted inhibition curve with a large enough effect in the signal ratio in the repeat runs, not every such curve was filed as active; the % refers to the signal ratio). The procedure, abridged:
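Fluorescence from cleaved LiveBLAzer B/G FRET substrate reports GRE-driven beta-lactamase in HeLa cells; compounds are tested against 5 nM dexamethasone (final) over 18 h at 37 C, substrate incubation 2 h at room temperature.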

“And” between values parts separate entries of the source, which are not always exact repeats. Equal entries are not always repeated. A number with no mark means an inactive call. Results filed as inconclusive are left out. The source made the active and inactive calls. Unless noted, calls follow the shape of the dose curve; as a rule, active = well fitted curve in the direction sought with a large enough effect in the repeat runs; inconclusive = weak or mixed curves; inactive = no such curve, though single readings can be large; an effect the other way counts as inactive or inconclusive.
Tags tell the direction and shape of the fitted curve or compound fluorescence and quenching.

Turning to `CCN1/C(=C/C=C/c2sc3ccccc3[n+]2CC)Sc2ccccc21`, the Potency is 15 µM (active) in assay [1]; 16.8 µM (active) in assay [3]; 10.6 µM (active) in [4]; 12.6 µM (active) in assay [6]; 11.2 µM [fluorescent] (active) in assay [9]; 11.2 µM [fluorescent] (active) in assay [12]. The Potency result in [2], in [5], in [7], in assay [8], in assay [11] and in [13] was “inactive” in each case. Further, the Potency entry in assay [14] is “inactive”. In addition, the outcome in assay [10] was inactive.

Regarding `O=C(Nc1ccc(Oc2ccc(Cl)cc2)c(Cl)c1)c1cc(I)cc(I)c1O`, the Potency in assay [1] is 10.6 µM (active); in assay [3] it was 4.22 µM (active); in assay [15], 2.37 µM (active). The Potency entry in assay [2], in assay [4], in [5], in assay [6], in assay [7] and in [8] was “inactive” each time. Besides, the Potency result in [9], in [11], in assay [12], in assay [16], in [13] and in [17] was “inactive” in each case. In addition, the Potency entry in [14] is “inactive”. For the same molecule, the result in assay [10] was inactive.

Take `COCCCC/C(=N\OCCN)c1ccc(C(F)(F)F)cc1`: the Potency entry in assay [1], in assay [2], in assay [3], in assay [4], in assay [5] and in assay [6] was “inactive” in each case. In addition, the Potency result in assay [7], in assay [12], in assay [16], in [13], in assay [17] and in assay [14] was “inactive” throughout. For the same molecule, the Potency result in assay [19] and in [20] was “inactive” each time. Besides, the call in assay [10] and in [18] was inactive.

As to `[O-][n+]1ccccc1SSc1cccc[n+]1[O-]`, the Potency in assay [1] was 2.66 µM (active); in assay [2] it was 2.66 µM (active); in [4], 7.5 µM (active); in [15], 0.668 µM (active). Besides, the Potency entry in assay [3], in [5], in [6], in assay [7], in [8] and in [11] was “inactive” throughout. In addition, the Potency result in assay [12], in [16], in [13] and in assay [14] was “inactive” each time. Moreover, the outcome in assay [10] and in assay [18] was inactive.

Consider `CCCCCOC(=O)CCCC`, for which the Potency result in [1], in assay [2], in assay [3], in [4], in assay [5] and in assay [15] was “inactive” throughout. Also, the Potency entry in [6], in [7], in [8], in assay [9], in assay [11] and in assay [12] was “inactive” throughout. Moreover, the Potency entry in assay [16], in assay [13], in assay [17], in assay [14], in assay [19] and in [20] was “inactive” each time. Further, the call in assay [10] and in [18] was inactive.

As for `Oc1ccc(Cl)cc1Sc1cc(Cl)ccc1O`, the Potency is 29.8 µM (active) in assay [1]; 26.6 µM (active) and 54.4 µM (active) in [3]; 19.3 µM (active) in assay [4]; 9.44 µM (active) and 13.7 µM (active) in [5]; 2.11 µM (active) and 1.53 µM (active) in assay [15]. The Potency entry in assay [2], in assay [6], in assay [8], in [9], in [11] and in [12] was “inactive” in each case. For the same molecule, the Potency entry in assay [16], in [13], in assay [17] and in assay [14] was “inactive” throughout. Further, the molecule was classed as inactive in assay [10] and in [18].

The record behind these values is PubChem BioAssay (Tox21).
